# Measurements reported in PubChem BioAssay (EPA / NIEHS).
# Inconclusive results are not listed. Calls of active or inactive are those of the source. Rule for the calls: active = hit-call score of the fitted dose curve at least 0.9, where 1 is the maximum; inconclusive = response in the unintended direction; inactive = score below 0.9.
# Target: Estrogen receptor (Homo sapiens) + Estrogen receptor beta (Homo sapiens) (UniProt P03372+Q92731)
# Test: OT_ER_ERaERb_0480: Odyssey Thera (OT) 8-hour HEK293T Protein-Complementation Assay for Estrogen Receptor-alpha/-beta Heterodimer (AID 2283352)
# Description: OT_ER_ERaERb_0480 is a cell-based assay that uses HEK293T, a human kidney cell line, with measurements taken at 8 hours after chemical dosing in a 384-well plate.OT_ER_ERaERb_0480 is one of one assay component(s) measured or calculated from the OT_ER_ERaERb_0480 assay. It is designed to make measurements of protein fragment complementation, a form of binding reporter, as detected with fluorescence intensity signals by Protein-fragment Complementation technology.Data from the assay component OT_ER_ERaERb_0480 was analyzed into 1 assay endpoint. This assay endpoint, OT_ER_ERaERb_0480, was analyzed in the positive analysis fitting direction relative to DMSO as the negative control and baseline of activity. Using a type of binding reporter, measures of receptor for gain-of-signal activity can be used to understand the binding at the pathway-level as they relate to the gene ESR1 and ESR2. Furthermore, this assay endpoint can be referred to as a primary readout, because the performed assay has only produced 1 assay endpoint. To generalize the intended target to other relatable targets, this assay endpoint is annotated to the nuclear receptor intended target family, where the subfamily is steroidal.
# Protein-fragment complementation assay, or PCA, is a method for the identification and quantification of protein-protein interactions. In the PCA, the proteins of interest ("bait" and "prey") are each covalently linked to fragments of a third protein (e.g. DHFR, which acts as a "reporter"). Interaction between the bait and the prey proteins brings the fragments of the reporter protein in close proximity to allow them to form a functional reporter protein whose activity can be measured. […] Fluorescent signal in the basal state of the assay is very low and is primarily punctuate and cytoplasmic. Modulation of this assay is quantified as an increase in mean fluorescence intensity in the nucleus (for agonists) or in the nucleus and cytoplasm (antagonists) relative to vehicle controls, and can be quantified on a high content imaging device or a laser scanning cytometer. The latter instrument is favored for this assay because of the rapid mode of data acquisition, the ability to acquire data from the entire cell population in a well (as opposed to a fraction of the well on the high content devices) and the larger dynamic range typically achieved with this instrument. To assess sensitivity of the ER alpha/ER beta LBD assay to ligand, cells were treated with the ER agonist 17- beta-estradiol (E2) in 10-point concentration- response format for 8 hours and monitored response on a laser scanning plate cytometer (Acumen eX3; TTP Lab Tech).
# Estrogen receptor (Homo sapiens) + Estrogen receptor beta (Homo sapiens), sequence (P03372 whole entry, looked up): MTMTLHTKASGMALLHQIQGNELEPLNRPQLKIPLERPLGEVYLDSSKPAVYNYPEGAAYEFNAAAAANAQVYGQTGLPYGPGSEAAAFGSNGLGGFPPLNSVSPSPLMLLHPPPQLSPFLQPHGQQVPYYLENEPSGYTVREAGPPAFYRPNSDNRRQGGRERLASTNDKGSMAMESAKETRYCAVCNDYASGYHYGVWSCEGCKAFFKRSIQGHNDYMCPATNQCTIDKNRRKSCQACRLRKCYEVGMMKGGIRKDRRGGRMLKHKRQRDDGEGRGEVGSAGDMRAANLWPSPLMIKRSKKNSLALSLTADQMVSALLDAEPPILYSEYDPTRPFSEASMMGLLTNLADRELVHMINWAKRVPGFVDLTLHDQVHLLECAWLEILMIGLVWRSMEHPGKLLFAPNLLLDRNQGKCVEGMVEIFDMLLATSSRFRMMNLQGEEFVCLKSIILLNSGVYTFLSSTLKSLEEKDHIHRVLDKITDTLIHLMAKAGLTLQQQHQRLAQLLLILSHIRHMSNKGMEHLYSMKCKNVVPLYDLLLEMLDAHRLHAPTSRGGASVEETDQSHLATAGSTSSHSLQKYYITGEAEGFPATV
# Estrogen receptor (Homo sapiens) + Estrogen receptor beta (Homo sapiens), sequence (Q92731 whole entry, looked up): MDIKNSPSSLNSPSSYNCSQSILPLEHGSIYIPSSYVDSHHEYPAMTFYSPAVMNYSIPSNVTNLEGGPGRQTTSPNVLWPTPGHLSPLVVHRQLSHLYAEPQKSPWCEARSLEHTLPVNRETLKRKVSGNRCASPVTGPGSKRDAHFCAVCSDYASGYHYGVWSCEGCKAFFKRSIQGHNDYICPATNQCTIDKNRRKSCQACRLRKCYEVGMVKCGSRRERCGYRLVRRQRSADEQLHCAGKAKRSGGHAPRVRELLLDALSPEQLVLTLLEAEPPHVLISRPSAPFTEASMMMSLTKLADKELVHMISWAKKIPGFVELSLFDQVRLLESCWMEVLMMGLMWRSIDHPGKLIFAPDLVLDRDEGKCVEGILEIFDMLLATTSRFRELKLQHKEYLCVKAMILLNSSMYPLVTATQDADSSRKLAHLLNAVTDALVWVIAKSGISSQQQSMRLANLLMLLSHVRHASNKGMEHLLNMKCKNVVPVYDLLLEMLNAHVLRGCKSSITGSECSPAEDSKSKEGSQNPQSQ
row,SMILES,outcome
1,OCC(CO)(CO)CO,inactive
2,CNC(C)=O,inactive
3,Cc1ncc([C@@H](CCCCCCc2ccc3c(n2)NCCC3)CC(=O)O)cn1,inactive
4,c1ccc2c(c1)-c1cccc3c1c-2cc1ccccc13,inactive
5,O=C(O)c1ccc2c(c1)nc(C(=O)NC1CCN(C3CC3)CC1)n2Cc1cc(-c2ccc(Cl)s2)on1,inactive
6,NC(=O)NN=Cc1ccc([N+](=O)[O-])o1,inactive
7,Cc1nccn1-c1ccc(Sc2cccc(C3(C(N)=O)CCOCC3)c2)cc1,inactive
8,CCn1nc(C)c2c1C(=O)NCC(c1ccc(O)cc1)=N2,inactive
9,CC[C@H](C)C(=O)O[C@H]1C[C@H](O)C=C2C=C[C@H](C)[C@H](CC[C@@H](O)C[C@@H](O)CC(=O)O)[C@H]21,inactive
10,OC[C@H]1O[C@@H]2O[C@H]3[C@H](O)[C@@H](O)[C@@H](O[C@H]4[C@H](O)[C@@H](O)[C@@H](O[C@H]5[C@H](O)[C@@H](O)[C@@H](O[C@H]6[C@H](O)[C@@H](O)[C@@H](O[C@H]7[C@H](O)[C@@H](O)[C@@H](O[C@H]1[C@H](O)[C@H]2O)O[C@@H]7CO)O[C@@H]6CO)O[C@@H]5CO)O[C@@H]4CO)O[C@@H]3CO,inactive
11,COc1cc2c(c(OC)c1OC)-c1ccc(OC)c(=O)cc1[C@@H](NC(C)=O)CC2,inactive
12,CC(C)CC(C)O (stereo not given),inactive
13,NC(=O)N(O)[C@@H]1COc2cc(OCc3ccccc3)ccc21,inactive
14,CCCCN1C(=O)[C@@H]([C@H](O)C2CCCCC2)NC(=O)C12CCN(Cc1ccc(Oc3ccc(C(=O)O)cc3)cc1)CC2,inactive
15,CCc1cccc(CC)c1N,inactive
16,CCN(CC)C(=S)SSC(=S)N(CC)CC,inactive
17,OCCOCCOCCO,inactive
18,CCCCC(CC)C(=O)OCCOCCOCCOC(=O)C(CC)CCCC (stereo not given),inactive
19,OC(CCl)CCl,inactive
20,C=CCc1cc(S(=O)(=O)c2ccc(O)c(CC=C)c2)ccc1O,inactive

row,SMILES,outcome
1,CCCCCCCC1CCC(=O)O1 (stereo not given),inactive
2,CCCc1ccccc1,inactive
3,CCCCCCCCCCCCCCO,inactive
4,CCc1ccc(O)c(C(C)(C)C)c1,inactive
5,CC(C)C(=O)Nc1ccc([N+](=O)[O-])c(C(F)(F)F)c1,inactive
6,CCCCCCCCCCCCCCCCOS(=O)(=O)O,inactive
7,CCCOc1ccc(S(=O)(=O)N2CCN(CC)CC2)cc1-c1nc2c(CC)n(Cc3ccccn3)nc2c(=O)[nH]1,inactive
8,CC(C)c1nnc2ccc(-c3ocnc3-c3cc(F)ccc3F)cn12,inactive
9,NC(N)=O,inactive
10,Cc1cccc(O)c1C,inactive
11,CCCCCCOC(=O)CC(CC(=O)OCCCCCC)(OC(=O)CCC)C(=O)OCCCCCC,inactive
12,COCc1nnc(-c2ccc[n+]([O-])c2)n1-c1c(Cl)c(Cl)cc2[nH]c(=O)c(=O)[nH]c12,inactive
13,CCOc1ccc2[nH]cc(C(=O)NCc3ccccc3)c(=O)c2n1,inactive
14,CCCCCCCCCC,inactive
15,CCCCCCCC/C=C\CCCCCCCC(=O)OC[C@@H](O)[C@H]1OC[C@H](O)[C@H]1O,inactive
16,C[C@@H](Oc1ccc(CNC(=O)c2cccnc2Oc2ccc3c(c2)OCO3)c(F)c1)C(=O)O,inactive
17,OCc1ccccc1,inactive
18,CC(C)CCCCCCOC(=O)C1CCCCC1C(=O)OCCCCCCC(C)C (stereo not given),inactive
19,O=C(O)[C@H](O)[C@@H](O)C(=O)O,inactive
20,O=S1(=O)CCCO1,inactive
